Rows were chosen to be rich in hits. Some 2.5% of all compounds tested hit in one or more screens of this group.
L3MBTL1 block – inhibitors of human L3MBTL1 | Q9Y468 | AlphaScreen L3MBTL1–H3K9me1 peptide binding | Potency, µM (series often up to 57.1 µM), without a hit: at the highest dose activity, negative = inhibition, hits mostly inhibitors | 230,000 compounds, 0.66% hits; further: on the % scale 0 is the no-effect control and ±100 the full control effect; nearly all actives have a fitted effect of over 60% in size
Target sequence (Q9Y468 whole entry, looked up): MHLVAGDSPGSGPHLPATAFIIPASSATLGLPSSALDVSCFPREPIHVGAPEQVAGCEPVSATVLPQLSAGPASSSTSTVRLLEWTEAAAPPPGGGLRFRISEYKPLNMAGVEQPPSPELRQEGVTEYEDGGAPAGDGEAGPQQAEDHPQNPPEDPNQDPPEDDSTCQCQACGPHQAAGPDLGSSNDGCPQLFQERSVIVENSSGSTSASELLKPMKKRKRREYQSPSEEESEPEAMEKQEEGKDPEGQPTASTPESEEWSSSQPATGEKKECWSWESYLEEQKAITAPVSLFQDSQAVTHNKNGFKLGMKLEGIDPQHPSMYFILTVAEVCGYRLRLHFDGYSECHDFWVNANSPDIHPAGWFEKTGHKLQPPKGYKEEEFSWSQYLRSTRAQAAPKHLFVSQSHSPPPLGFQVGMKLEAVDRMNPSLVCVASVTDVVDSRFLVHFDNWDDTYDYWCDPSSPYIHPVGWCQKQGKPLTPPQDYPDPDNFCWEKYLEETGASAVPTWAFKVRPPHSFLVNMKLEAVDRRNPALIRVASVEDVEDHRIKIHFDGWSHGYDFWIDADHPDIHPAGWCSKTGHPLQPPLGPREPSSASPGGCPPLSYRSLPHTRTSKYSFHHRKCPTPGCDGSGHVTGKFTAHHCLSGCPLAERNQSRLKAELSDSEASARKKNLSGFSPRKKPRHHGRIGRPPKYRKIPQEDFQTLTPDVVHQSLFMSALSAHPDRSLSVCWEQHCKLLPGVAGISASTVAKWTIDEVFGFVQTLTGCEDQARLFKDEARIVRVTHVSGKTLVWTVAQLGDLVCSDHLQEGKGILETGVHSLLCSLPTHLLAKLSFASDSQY
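First, the protein-peptide complex forms for 30 min at room temperature (L3MBTL1 50 nM, biotinylated H3K9me1 peptide 75 nM). Next, compounds are pin-transferred and incubated 30 min. Finally, AlphaScreen beads are added and read after 30 min.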
Pol beta inh – blocks human DNA polymerase beta activity | P06746 | Pol beta primer extension/strand displacement, fluorescence kinetic | Potency, µM (series often up to 114 µM), without a hit: at the top dose activity change, negative = inhibition, usual class: inhibitors | 340,000 compounds, 1.3% hits; further: on the % scale 0 is the no-effect control and ±100 the full control effect
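Values derive from four-parameter Hill fits of normalized kinetic data: reads at 0 and 10 min following addition of 50 nM substrate to 10 nM Pol beta preincubated 15 min with compound.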
APEX1 inh – APE1 (human) endonuclease inhibition | P27695 | recombinant APE1, TAMRA/BHQ-2 abasic DNA cleavage fluorescence | Potency, µM (series often up to 65.8 µM), for inactives: top-dose activity change, negative = inhibition, hits mostly inhibitors | 350,000 compounds, 0.35% hits | AID 2517;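 further: plate controls were vehicle for no effect and reference inhibitor for full effect; nearly all actives have a fitted effect of over 55% in size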
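APE1 at 0.75 nM preincubated 15 min at room temperature with compound. Reaction then started with 50 nM double-stranded THF-abasic substrate labelled with TAMRA/BHQ-2, and 525/598 nm fluorescence read kinetically. Activity taken as third-minus-first read difference, normalized to DMSO and NSC13755 controls.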
Pol kappa inh – blocks human DNA polymerase kappa activity; AID 588579; 400,000 compounds, 0.53% hits; purified Pol kappa, fluorescent DNA synthesis assay, 10 min; Q9UBT6; Potency, µM (top dose mostly 107 µM), for inactives: at the top dose activity, negative = inhibition, usual class: inhibitors; further: on the % scale 0 is the no-effect control and ±100 the full control effect
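10 nM Pol kappa was preincubated with compounds for 15 min at room temperature. Reaction started with 50 nM (final) substrate. Fluorescence read kinetically at 0 and 10 min.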
POLI inh – blocks human DNA polymerase iota activity. 390,000 compounds, 1% hits. Potency, µM (highest dose often 115 µM), inactives show at the top dose activity, negative = inhibition, usual class: inhibitors. Pol iota fluorescent replication assay, 10 min
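Fluorescent replication assay read twice, at 0 min and 10 min after adding 50 nM (final) substrate. Enzyme (10 nM) and compounds were first incubated 15 min at room temperature; enzyme-free buffer wells were negative controls.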
Pol eta inh – blocks human DNA polymerase eta activity. recombinant Pol eta, fluorescent DNA replication assay. Potency, µM (titrated, usually from 114 µM), for inactives: top-dose activity change, negative = inhibition, most hits filed as inhibitors. 390,000 compounds, 1.2% hits. AID 588591; further: on the % scale 0 is the no-effect control and ±100 the full control effect
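Pol eta at 10 nM preincubated with compounds 15 min at room temperature; reaction started with fluorescent substrate (50 nM final) and read kinetically at 0 and 10 min.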
Active calls of the source: *; ? = inconclusive; . = no result shown; ! = not confirmed by another sample; [ ] = dose if it differs, or a comment. The call rests on the fitted dose curve; in most records, active means well fitted curve in the direction sought with a large enough effect; inconclusive means small, poorly fitted or top-dose-only effect, or another doubt; inactive means no such curve, though single readings can be large; an effect the other way counts as inactive or inconclusive. Potency means the concentration at half of the fitted maximal effect.

SMILES	L3MBTL1 block	Pol beta inh	APEX1 inh	Pol kappa inh	POLI inh	Pol eta inh
O=C(c1cc(-c2cccc(Br)c2)nc2ccccc12)N1CCCC1	.	22µM*	9%	-24%	?	-17%
Cc1cn(C)c(CC(=O)NCc2cccc(Cl)c2)c1C(=O)O	.	12%	.	-8%[60.1 µM]	-2%	-13%
N/C(=N\OC(=O)c1cccc2ccccc12)c1cccc([N+](=O)[O-])c1	-3%	50µM*	-2%	-31%	?	-9%
O=C(O)c1cccc(NC(=S)N/N=C/c2ccccn2)c1	20µM*	-26%	8%	8%	2%	10%
O=c1c2c(nc3cc(-c4ccc(F)cc4)[nH]n13)CCCC2	1%	18µM*	-6%	-21%	?	?
O=C(Nc1ncccn1)C1CCCN1S(=O)(=O)c1ccc(Cl)c(Cl)c1 (configuration not stated)	1%	17%	6%	-7%[60.1 µM]	16%	79µM*
COc1cc(/C=N\NC(=O)c2ccc(-c3ccccc3)cc2)cc(OC)c1O	.	25µM*	-10%	?	32µM*	?
CCOc1ccc(C(=O)NC(=S)Nc2cc(C)ccn2)cc1[N+](=O)[O-]	11%	32µM*	-3%	-4%	?	-7%
O=C(Nc1ccc(-c2cn3ccccc3n2)cc1)c1cccs1	-11%	10µM*	?	?	?	?
O=CNc1ccc2c(c1)Cc1cccc(NC=O)c1-2	.	.	.	-6%	88%	-18%
Fc1cccc(CNc2ncnc3ccc(-c4ccccc4Cl)cc23)c1	2%	.	-5%	.	.	.
O=C(c1c[nH]c2ccc(S(=O)(=O)Nc3ccccc3F)cc2c1=O)N1CCCCCC1	.	17%	.	-15%	?	0%
CCOC(=O)c1cc(CC)sc1NC(=O)COC	.	21%	-4%	-11%	4%[58.9 µM]	4%
Cc1ccc(NC(=O)Cn2c(=O)oc3ccccc32)cc1Cl	.	40µM*	-8%	-23%	92%	0%
COc1ccccc1Nc1nn2c(=O)c3ccc(C(=O)NCc4cccs4)cc3nc2s1	.	?	.	4%[60.1 µM]	28%	?
FC(F)(F)c1nnc2ccc(NCc3ccccc3)nn12	27%	1%	-2%	-18%	8%	2%
N#C/C(=C\c1ccc[nH]1)C(=O)Nc1ccccc1[N+](=O)[O-]	.	-5%	?	?	71µM*	?
COc1ccc(N(C(=O)CNC(=O)c2ccco2)C(C(=O)NCC2CCCO2)c2ccccc2)cc1 (configuration not stated)	.	0%	12%	-2%	130%	-10%
Cc1ccccc1OCC(=O)OCC(=O)Nc1ccc2c(c1)OCCO2	4%	.	-3%	-4%	13µM*	-3%
Cc1ccc(C)c(-n2c(N)c(C#N)c3nc4ccccc4nc32)c1	.	3%	.	-28%	25µM*	-3%
CCC1CC=CC2C1C(=O)N(Cc1ccccc1)C2c1cccc([N+](=O)[O-])c1 (configuration not stated)	.	.	-3%	8%	4%	.
CC(C)[C@@H](CC(=O)N[C@@H]1CCCC[C@H]1C(=O)N[C@H](CC(=O)N[C@@H](CCC(=O)O)CC(=O)O)Cc1c[nH]c2ccccc12)NC(=O)C[C@H](Cc1ccccc1)NC(=O)[C@@H]1CCCC[C@H]1N	.	.	0%	.	.	.
CC(C)(C)n1ncc2c(=O)n(Cc3ccc(C(F)(F)F)cc3)cnc21	.	.	6%	14%	8%	.
CC1(C(O)(C#CC[N+]2(C)CCCCC2)c2ccccc2)CCCC1 (configuration not stated)	-8%	-28%	-2%	-8%	66%	6%
COc1ccccc1CCNC(=O)CSc1ccc(-c2ccco2)nn1	.	16µM*	?	-23%	?	-16%
SMILES	L3MBTL1 block	Pol beta inh	APEX1 inh	Pol kappa inh	POLI inh	Pol eta inh
COc1cccc(-c2nn(C)c3sc(C(=O)NCc4ccc(C)o4)cc23)c1	.	-18%	3%	-1%	14%	-11%
CC1CCC(NC(=O)COC(=O)CCC(=O)c2ccc(Cl)s2)CC1 (configuration not stated)	4%	.	-9%	-6%	29%	-11%
O=C(O)c1cccc2c1C(=O)c1ccc(-c3ccc(Cl)c(C(F)(F)F)c3)cc1S2(=O)=O	-2%	.	1%	-4%	-11%	-3%
Nc1ccc(C(=O)Nc2ccc(Nc3ccncc3)cc2)cc1	-17%	32µM*	?	-26%	?	5%
Nc1nccnc1C(=O)OCC(=O)Nc1ccc2[nH]c(=O)[nH]c2c1	-7%	.	-1%	?	20µM*	22µM*
Cc1ccc(-c2cc(C(=O)Nc3ccc(S(=O)(=O)Nc4ncccn4)cc3)[nH]n2)c(O)c1C	.	?	-3%	-31%	?	45µM*
COc1ccccc1NC(=O)Nc1ccnn1C1CCN(C(=O)c2cscn2)CC1	.	28%	61%	40µM*	32µM*	-9%
O=C(Nc1ccc2nc(-c3cccs3)c(-c3cccs3)nc2c1)N1CCCCC1	.	.	.	-45%	24%	.
COc1ccc(OC)c(NC(=O)NNC(=O)COc2ccc(-c3ccccc3)cc2)c1	.	30%	8%	-5%	17%	-17%
COc1ccc(Cl)cc1C(=O)Nc1sc2c(c1C(=O)OC(C)C)CCCC2	.	-8%	.	-8%	?	-13%
CN(C)c1oc(-c2cccc3ccccc23)nc1C#N	.	.	52%	.	.	.
O=C(CN1C(=O)S/C(=C/c2cccn2-c2ccc(O)cc2)C1=O)N1CCCC1	.	9%	38%	-3%	-8%	-9%
O=C(CN1C(=O)COc2ccc(S(=O)(=O)N3CCCCCC3)cc21)Nc1cccc(Cl)c1	.	0%	.	-9%	6%	-20%
CCc1ccccc1Nc1nn2c(=O)c3ccc(C(=O)NC4CCCCC4)cc3nc2s1	.	20%	.	8%	22%	?
O=C(CCS(=O)(=O)c1ccccc1)Nc1ccc2c(c1)OCO2	-15%	11µM*	?	?	?	-8%
CCCC(=O)Oc1c(Sc2ccc(Cl)cc2)c(C)nn1-c1ccccc1	.	14%	.	1%	25µM*	-8%
Cc1oc(-c2ccccc2Cl)nc1CS(=O)CC(=O)NCc1ccc(Cl)cc1 (configuration not stated)	.	-7%	21%	-7%	79µM*!	-6%
Cc1c(Cl)cccc1NC(=O)Cc1cccs1	0%	19%	-1%	-6%	21%	-7%
CC(C)(C)n1ncc2c(=O)n(Cc3ccc(F)c(F)c3F)cnc21	.	.	4%	21%	28%	.
CCc1nc2ccc(C(=O)N(CC)CC(=O)Nc3c(F)cccc3F)cc2nc1CC	-18%	.	-9%	-45%	?	35µM*
Nc1nnc(SCC(=O)Nc2cc(F)ccc2F)s1	8%	.	46%	-3%	16%	-15%
